Source: PubChem
SW480 rerep = induces DNA re-replication in SW480 colon adenocarcinoma cells; hit rate 1.8% among 340,000; Potency, µM (titrated, usually from 46.1 µM), inactives show top-dose re-replication activation, hits mostly activators; AID 624297; SW480 DNA re-replication, Hoechst DNA content imaging, 48 h; also: % of control where 0% means no effect; nearly all actives have a fitted effect of over 55% in size
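Cells (250 per well) received 23 nL compound or DMSO by pin tool and were kept 48 hr at 37 C, 5% CO2. Nuclei were then stained with Hoechst for 40 min and scanned for DNA content.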
PINK1 expr mod = changes PINK1 expression; PINK1 immunofluorescence, high-content cytometry, 24 h; Potency, µM (doses to about 76.6 µM), inactives show top-dose activation (PINK1 increase), usual class: activators; hit rate 0.2% among 410,000; active = well fitted activation curve with a large enough effect; inconclusive = small, poorly fitted or top-dose-only effect; cell line not stated here; also: % of control where 0% means no effect; nearly all actives have a fitted effect of over 65% in size
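Readout is PINK1 immunofluorescence, quantified alongside mitochondrial, cell and nuclear markers by laser-scanning microplate cytometry. Cells from a stable line were exposed to compound titrations (5 concentrations) for 24 hours, with CCCP controls.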
KB-3-1 cytotox = KB-3-1 parental cell cytotoxicity; KB-3-1 viability, CellTiter-Glo ATP luminescence, 72 h; Potency, µM (doses to about 46.1 µM), usual class: cytotoxic; hit rate 1.4% among 400,000; AID 1347075; also: % is scaled to controls: 0 for no effect and ±100 for the full control effect; nearly all actives have a fitted effect of over 60% in size
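Using CellTiter-Glo luminescence, growth of non-resistant KB-3-1 adenocarcinoma cells is assessed 72 h after pin-tool compound addition at 37 °C. Normalized responses across the concentration series yield fitted curves.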
KB-V1 MDR tox = KB-V1 MDR subline cytotoxicity; AID 1347076; hit rate 3.4% among 400,000; Potency, µM (series often up to 46.1 µM), most hits filed as cytotoxic; KB-V1 MDR cells viability, CellTiter-Glo, 72 h; also: % is scaled to controls: 0 for no effect and ±100 for the full control effect; nearly all actives have a fitted effect of over 60% in size
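Luminescent ATP read-out (CellTiter-Glo, 10 min) measures survival of drug-selected KB-V1 MDR cells after 72 h, 37 degrees C compound exposure. Medium: phenol-red-free DMEM, 10% FBS. Values from fitted concentration-response curves.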
MCF10A rerep = induces DNA re-replication in MCF 10a normal breast cells. Potency, µM (top dose mostly 46.1 µM), without a hit: at the top dose activity, positive = re-replication, usual class: activators. hit rate 2.9% among 350,000. MCF 10A DNA re-replication, Hoechst nuclear intensity, 48 h; also: % of control where 0% means no effect; nearly all actives have a fitted effect of over 50% in size
PTAP TSG101 blk = blocks PTAP/TSG101 interaction to inhibit HIV-1 budding | Q99816 | Fluorescence polarization, FITC-PTAP peptide / Tsg101 binding | Potency, µM (titrated, usually from 115 µM), for inactives: at the highest dose activity change, negative = inhibition, hits mostly inhibitors | 340,000 tested, under 10 active | AID 493005; active = well fitted inhibition curve with a large enough effect in the main read-out, with a control signal flat, not every such curve was filed as active; inconclusive = small, poorly fitted or top-dose-only effect, or effect the other way, or a change in a side signal; inactive = no such curve, though single readings can be large or run the other way; also: % of control where 0% means no effect
Target sequence (Q99816 whole entry, looked up): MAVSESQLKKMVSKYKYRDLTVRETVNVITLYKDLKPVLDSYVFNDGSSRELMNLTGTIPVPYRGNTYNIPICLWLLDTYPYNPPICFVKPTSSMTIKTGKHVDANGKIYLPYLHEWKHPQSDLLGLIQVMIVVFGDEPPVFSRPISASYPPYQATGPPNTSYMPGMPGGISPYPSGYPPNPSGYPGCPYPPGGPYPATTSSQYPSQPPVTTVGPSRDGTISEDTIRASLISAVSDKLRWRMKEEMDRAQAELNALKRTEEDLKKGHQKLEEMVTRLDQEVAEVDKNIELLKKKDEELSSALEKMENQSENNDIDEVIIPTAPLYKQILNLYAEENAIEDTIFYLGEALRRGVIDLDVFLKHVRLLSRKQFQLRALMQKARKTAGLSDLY
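FP read-out: FITC-PTAP peptide, 50 nM final, binding Tsg101 binding domain, 10 uM final; 20 min, r.t.; 10 mM HEPES pH 7.5, 0.15 M NaCl, 0.01% Tween 20, 3 mM EDTA, 0.1 mM TCEP.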
Starred values were filed as active, the others as inactive; i = inactive; ? = inconclusive; nt = no result shown; ! = a repeat was not active; [ ] = another dose, or the depositor's remark. Most compounds without a hit are left out; they make up all but 6.8% or so of the library. Unless noted, calls follow the shape of the dose curve; as a rule, active = well fitted curve in the direction sought with a large enough effect; inconclusive = small, poorly fitted or top-dose-only effect, or another doubt; inactive = no such curve, though single readings can be large; an effect the other way counts as inactive or inconclusive. Potency is read from the fitted curve at half-maximal effect.

SMILES	SW480 rerep	PINK1 expr mod	KB-3-1 cytotox	KB-V1 MDR tox	MCF10A rerep	PTAP TSG101 blk
COc1cccc(-n2cc(C(=O)Nc3cccc(C(F)(F)F)c3)c3ccccc3c2=O)c1	nt	1%	nt	nt	nt	nt
CCOC(=O)c1c(C)c(-c2ccccc2)n(CC(=O)NC2CCCCCC2)c1C	nt	-1%	i	i	nt	nt
CC1(C)CC(=O)C2=C(C1)Oc1nc3ccccc3cc1C2C(C#N)C#N (stereo not given)	?	-2%	21µM*	?	9.2µM*	-4%
c1ccc(-n2ncc3c(NCc4ccc5c(c4)OCO5)ncnc32)cc1	2%	2%[38.3 µM]	i	21µM*	?	nt
Cc1ccc(Sc2c(O)c3ccccc3n(C)c2=O)cc1	-270%	-1%	i	i	-1%	-6%
CN(C)/C=C1\C(=O)ON=C1c1ccccc1	2%	1%	i	i	0%	-2%
NS(=O)(=O)c1ccc(NC(=O)c2nc(S(=O)(=O)Cc3ccccc3F)ncc2Cl)cc1	nt	1%	i	i	nt	nt
Nc1c(C2CCCCC2)c(=O)on1C(=O)c1ccccc1	6%	-1%	?	i	15µM*	-5%
CCC(=O)N1CCc2cc(Br)cc(S(=O)(=O)N3CCC(C(=O)Nc4ccccc4CC)CC3)c21	nt	1%	i	i	nt	nt
O=C(NCCc1nnc2n1CCN(Cc1ccc(F)cc1)CC2)c1ccc(F)cc1	nt	0%	nt	nt	nt	nt
Cc1ccc(NC(=O)Nc2nnc(CSCCOc3ccc(Cl)cc3)s2)cc1	-3%	2%	?	?	8%	-5%
Cc1cc[n+](CC(=O)c2ccc(NC(=O)c3ccccc3)cc2)cc1	-31%	1%	?	i	1.3µM*	-6%
CCOC(=O)[C@]12CCCC=C1N(CCc1ccc(OC)c(OC)c1)C(=O)[C@H](CC(=O)NCCc1ccccc1OC)C2	nt	nt	i	13µM*	nt	nt
Cc1noc(C)c1CCC(=O)Nc1c(C(C)C)cccc1C(C)C	-2%	-1%	i	15µM*	-4%	0%
COc1ccc(OC)c(NC(=O)CN(Cc2ccccc2)S(C)(=O)=O)c1	-31%	2%	i	i	1µM*	-2%
COc1ccc(OC)c(NC(=O)CSc2nnc(-c3ccco3)n2-c2ccccc2)c1	3.7µM*	1%[38.3 µM]	i	?	1%	-5%
CCOc1ccccc1NC(=O)CSc1nc2ccccc2nc1Cc1ccc(C)cc1	nt	8%	i	?	nt	nt
OCCC1CN(Cc2nc(-c3ccc(F)cc3)cs2)CCN1CCc1ccccc1 (stereo not given)	18%	1%	i	i	-5%	-8%
COc1ccc(CN2CCOc3ccc(CN4CCC(Oc5cccnc5)CC4)cc3C2)cc1	nt	-1%	nt	nt	nt	nt
CCCn1c(SCC(=O)c2cc(C)n(-c3ccc4c(c3)OCO4)c2C)n[nH]c1=O	-3%	3%	12µM*	2.9µM*	14%	-1%
COc1ccc(-c2nnc(SCc3c(C)noc3C)n2N)cc1OC	-1%	-3%[38.3 µM]	i	7.3µM*	15%	nt
CN1/C(=C\C(=O)c2cccs2)Sc2ccccc21	15µM*	0%	i	?	18µM*	-6%
Oc1ccc(C2=NNC(=NCc3ccc4c(c3)OCO4)SC2)c(O)c1	15µM*	1%	2.6µM*	7.3µM*	12µM*	0%
COC(=O)/C(C#N)=C/c1c(-c2ccccc2)nc2n1CCS2	2%	-1%	i	i	13%	-1%
CCOC(=O)C(C)Sc1ccc2nnc(-c3ccc(F)cc3)n2n1 (stereo not given)	2%	5%[38.3 µM]	?	15µM*!	16%	-8%
O=C(COC(=O)c1ccccc1NS(=O)(=O)c1cccs1)NC1CCCCC1	-3%	2%	i	i	3%	0%
